Screens deposited in PubChem BioAssay by several laboratories.
Platelet DG rel: inhibitors of platelet dense granule secretion, primary screen, cell-based, MLPCN, human platelets | inhibition, %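 (compounds screened at 7.5 µM in platelet-rich plasma)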 | AID 1663, 2009 | 300,000 compounds, 0.22% hits | human platelet-rich plasma, SFLLRN dense granule ATP release, luminescence;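 active = mean replicate score, as percent of positive control, at or above 50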
SENP7 inh: SENP7 protease inhibitors, primary screen, biochemical, luminescence, uHTS. recombinant SENP7, Z-RLRGG-aminoluciferin luminescence, 40 min. inhibition, % at 5 µM. 330,000 compounds, 1.5% hits;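 active = inhibition above about 50% at the single test dose, limit read from the data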
Target sequence (Q9BQF6 706-1050 limits assumed): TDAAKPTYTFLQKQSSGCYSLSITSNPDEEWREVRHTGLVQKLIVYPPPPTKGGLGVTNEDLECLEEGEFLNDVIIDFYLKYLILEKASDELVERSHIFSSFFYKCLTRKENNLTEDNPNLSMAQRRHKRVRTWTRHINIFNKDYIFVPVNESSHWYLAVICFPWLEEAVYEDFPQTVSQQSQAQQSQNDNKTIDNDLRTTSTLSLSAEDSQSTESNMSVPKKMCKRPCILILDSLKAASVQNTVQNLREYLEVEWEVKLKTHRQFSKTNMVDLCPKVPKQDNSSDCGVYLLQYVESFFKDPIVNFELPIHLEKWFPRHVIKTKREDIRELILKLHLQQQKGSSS
SENP8 block-1: SENP8 protease inhibitors, primary screen, biochemical, luminescence | Sentrin-specific protease 8 (Homo sapiens), Q96LD8 | inhibition, % at 10 µM | 330,000 compounds, 1.2% hits | purified SENP8, Z-RLRGG-aminoluciferin cleavage; in the data active = inhibition above about 50%
SENP8 block-2: human SENP8 protease inhibitors, primary screen, biochemical, fluorescence, Nedd8 protein substrate, uHTS; inhibition, % at 20 µM; recombinant SENP8; AID 602440, 2012; 360,000 compounds, 0.64% hits; in the data active = inhibition mostly above about 40%, no sharp cut-off; inactive = mostly below about 27%
SENP6 block: SENP6 protease inhibitors, primary screen, biochemical, luminescence, uHTS | inhibition, % at 10 µM | Sentrin-specific protease 6 (Homo sapiens), Q9GZR1 | Recombinant SENP6 catalytic domain, aminoluciferin luminescence | 330,000 compounds, 1.8% hits;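 active = inhibition above about 50% at the single tested dose, limit read from the data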
SENP8 conf: SENP8 protease inhibitors, retest, confirmation, biochemical, luminescence, single concentration; shares compounds with SENP7 inh; Recombinant SENP8, Z-RLRGG-aminoluciferin luminescence, 60 min; inhibition, % at 12.5 µM; 6,200 compounds, 40% hits;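 active = mean inhibition across replicates above about 50%, limit read from the data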
SENP6 confirm: SENP6 protease inhibitors, confirmation, biochemical, luminescence, single concentration | inhibition, % at 12.5 µM | shares compounds with SENP7 inh | AID 488915, 2010 | 6,200 compounds, 58% hits | recombinant SENP6, Z-RLRGG-aminoluciferin luminescence
SENP7 confirm: SENP7 protease inhibitors, retest, confirmation, biochemical, luminescence, single concentration; shares compounds with SENP7 inh; recombinant SENP7, Z-RLRGG-aminoluciferin luminescence, 40 min; inhibition, % at 12.5 µM; 6,200 compounds, 69% hits; AID 488917, 2010
Casp3 select: caspase-3 protease inhibitors, confirmation, selectivity assay for SENP inhibitor project, biochemical, single concentration; shares compounds with SENP7 inh; purified caspase-3, Z-DEVD-aminoluciferin luminescence, 60 min; inhibition, % at 12.5 µM; 6,200 compounds, 60% hits; AID 488918, 2010;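 active = mean inhibition above about 50%, limit read from the data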
Target sequence (P42574 28-227 limits assumed): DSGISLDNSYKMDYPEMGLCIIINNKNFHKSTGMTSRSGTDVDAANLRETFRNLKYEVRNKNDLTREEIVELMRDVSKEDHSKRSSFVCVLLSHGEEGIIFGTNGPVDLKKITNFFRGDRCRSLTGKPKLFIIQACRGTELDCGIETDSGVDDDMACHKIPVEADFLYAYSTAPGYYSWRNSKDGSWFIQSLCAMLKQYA
Luc interf: counter-screen for SENP inhibitors: luminescence interference; shares compounds with SENP7 inh; Pre-incubated SENP8/Z-RLRGG-aminoluciferin, luciferase luminescence interference; inhibition, % at 12.5 µM; 6,200 compounds, 39% hits;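 active = mean inhibition above about 50% when retested at one dose, limit read from the data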
Each line names hits and unclear results; the compound was inactive in the other large screens (follow-up assays come after a bar, where shown). An excerpt weighted towards active compounds, which were near 2.4% of everything screened.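 Rule for the calls, unless noted: active = mean inhibition above about 50% in the one-dose retest (limit read from the data); inactive = the rest.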

CCCSCCCNC(=O)CN1C(=O)COc2ccc(S(=O)(=O)N3CCCC3)cc21	none
Clc1ccccc1-c1nc(-c2ccncc2)no1	SENP7 inh 80, SENP8 block-1 75, SENP6 block 81 | SENP8 conf 82 | SENP6 confirm 84 | SENP7 confirm 97 | Casp3 select 84 | Luc interf 71
O=C(O)CSCC(=O)Nc1ccc(-c2nc3ccccc3s2)cc1	SENP7 inh 92, SENP8 block-1 92, SENP6 block 94 | SENP8 conf 96 | SENP6 confirm 96 | SENP7 confirm 101 | Casp3 select 96 | Luc interf 96
O=C(CCOc1ccccc1)Nc1ccnn1C1CCN(C(=O)CCC(F)(F)F)CC1	none
COc1cc(/C=C/C(=O)Nc2cccc(S(=O)(=O)NC3=NCCCCC3)c2)ccc1OCC#N	none
CCn1nc(C(=O)Nc2ccc(S(=O)(=O)Nc3nccs3)cc2)c2ccccc2c1=O	none
N/C(=N\OC(=O)c1ccc(Cl)cc1Cl)c1ccccc1	SENP7 inh 99, SENP8 block-1 93, SENP6 block 101 | SENP8 conf 98 | SENP6 confirm 99 | SENP7 confirm 103 | Casp3 select 98 | Luc interf 98
O=C(Nc1sc2c(c1C(=O)O)CCC2)c1ccco1	SENP7 inh 91, SENP8 block-1 91, SENP6 block 97 | SENP8 conf 94 | SENP6 confirm 94 | SENP7 confirm 101 | Casp3 select 96 | Luc interf 93
Cc1cnc(NC(=O)COc2ccc3c(c2)CCC3)s1	SENP6 block 52.3 | SENP8 conf inactive | SENP6 confirm inactive | SENP7 confirm inactive | Casp3 select inactive | Luc interf inactive
O=C(O)C(Oc1ccc2cc(-c3ccc(Cl)cc3)c(=O)oc2c1)c1ccccc1 (centres undefined)	SENP6 block 76.7 | SENP8 conf 73.7 | SENP6 confirm 75.3 | SENP7 confirm 63.4 | Casp3 select inactive | Luc interf inactive
COc1ccc(CCNC(=O)c2cccnc2Cl)cc1OC	none
O=C(NC(=S)Nc1cccc(C(F)(F)F)c1)c1csnn1	none
O=C(Cn1c(=O)oc2ccccc21)Nc1ccc(F)cc1	none
Cc1oc(/N=C/c2ccc(O)cc2O)c(C#N)c1C	SENP6 block 57.4 | SENP8 conf 81.3 | SENP6 confirm 82.3 | SENP7 confirm 93.9 | Casp3 select 55.5 | Luc interf inactive
O=c1c2ccccc2nnn1CSc1ccc2ccccc2n1	none
CCn1cnc2cc(NCc3ccc(OC)cc3)ccc21	none
CC(C)OC(=O)CC(=O)c1sc2nc3c(cc2c1N)CN(C)CC3	SENP6 block 54 (no result: SENP8 block-2) | SENP8 conf inactive | SENP6 confirm inactive | SENP7 confirm inactive | Casp3 select inactive | Luc interf inactive
O=C(O)c1ccc2nc(-c3ccccc3)sc2c1	SENP7 inh 100, SENP8 block-1 94, SENP6 block 98 | SENP8 conf 98 | SENP6 confirm 99 | SENP7 confirm 102 | Casp3 select 96 | Luc interf 98
NC(=O)c1nsc(C(=O)N(CC(=O)NCc2ccccc2)c2ccc(F)cc2)c1N	none
N/C(=N\OC(=O)c1ccc(Cl)cc1Cl)c1ccc(Cl)cc1	SENP7 inh 54, SENP6 block 62 | SENP8 conf inactive | SENP6 confirm inactive | SENP7 confirm 69 | Casp3 select inactive | Luc interf inactive
Cc1cc(NS(=O)(=O)c2ccc(NC(=O)Nc3cccc(Cl)c3)cc2)no1	SENP7 inh 69, SENP8 block-1 72, SENP6 block 84 | SENP8 conf inactive | SENP6 confirm 81 | SENP7 confirm 93 | Casp3 select 67 | Luc interf 59
O=C(COC(=O)COc1ccc(Cl)cc1)NC1CCCC1	none (no result: Platelet DG rel)
Cc1ccoc1C(=O)Nc1ccc2ccccc2c1	SENP7 inh 99.5, SENP8 block-1 96.3, SENP6 block 97.4 | SENP8 conf 95.8 | SENP6 confirm 98.2 | SENP7 confirm 102.3 | Casp3 select 95.6 | Luc interf 91.5
Oc1ccc(-c2nc3ccccc3s2)c(O)c1	SENP7 inh 86, SENP8 block-1 88, SENP6 block 97 | SENP8 conf 95 | SENP6 confirm 94 | SENP7 confirm 101 | Casp3 select 75 | Luc interf 78
CCCC(=O)Nc1cnc(NC(=O)c2cccc(F)c2)cc1C	SENP7 inh 79, SENP8 block-1 53, SENP6 block 82 | SENP8 conf 78 | SENP6 confirm 75 | SENP7 confirm 94 | Casp3 select 92 | Luc interf 75
Cc1ccc(S(=O)(=O)Oc2ccccc2/C=N/NC(N)=S)cc1	SENP7 inh 70 | SENP8 conf inactive | SENP6 confirm inactive | SENP7 confirm inactive | Casp3 select inactive | Luc interf inactive
COc1ccc(S(=O)(=O)N2CCN(c3ccc(F)cc3)CC2)cc1C(=O)N1CCOCC1	none
CC1CCCC(NC(=O)Cn2c(Cl)nc3c2c(=O)n(C)c(=O)n3C)C1C (centres undefined)	none (no result: Platelet DG rel)
CCSc1nnc(N2C(=O)c3ccc(C(=O)c4ccc(C(=O)O)cc4)cc3C2=O)s1	none
COc1cccc(C(=O)Nc2sc3c(c2C(=O)O)CCCC3)c1	SENP8 block-1 84, SENP6 block 89 | SENP8 conf inactive | SENP6 confirm 74 | SENP7 confirm 68 | Casp3 select 79 | Luc interf inactive
CCOc1ccc(NC(=O)n2ncc3c(C)cccc32)cc1	SENP7 inh 91, SENP8 block-1 81, SENP6 block 64 | SENP8 conf inactive | SENP6 confirm inactive | SENP7 confirm inactive | Casp3 select inactive | Luc interf inactive
O=c1cc(-c2ccc(O)cc2)oc2ccc3ccccc3c12	SENP7 inh 98.8, SENP8 block-1 98.0, SENP6 block 97.4 (no result: Platelet DG rel) | SENP8 conf 96.8 | SENP6 confirm 100.0 | SENP7 confirm 103.0 | Casp3 select 98.6 | Luc interf 82.9
COc1cc(C(=O)Nc2sc3c(c2C(=O)O)CCC3)cc(OC)c1OC	none
